Compounds without any hit were thinned out: in the full panel of roughly 83,000, 20% have a hit.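 Note: values are percent growth. 100 is the growth of untreated cells, values between 100 and 0 indicate rising inhibition; between -100 and 0 indicates cell death.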 A number with no mark means an inactive call. Active and inactive are the calls of the source. Rule for the calls: active = growth percent below 10; inactive = the rest.
Columns and labels:
Test in all cases: NCI-60 one-dose screen, 48 h (100 = growth as untreated, 0 = no growth, -100 = all killed)
Settings in all cases: 10 µM unless noted
SK-MEL-2 melanoma = test system: SK-MEL-2 melanoma
EKVX NSCLC = test system: EKVX NSCLC
SN12C renal = test system: SN12C renal
UO-31 renal = test system: UO-31 renal
TK-10 renal = test system: TK-10 renal
ACHN renal = test system: ACHN renal
CAKI-1 renal = test system: CAKI-1 renal
A498 renal = test system: A498 renal
CCRF-CEM leukemia = test system: CCRF-CEM leukemia
MOLT-4 leukemia = test system: MOLT-4 leukemia

Structure (SMILES)	growth (SK-MEL-2 melanoma)	growth (EKVX NSCLC)	growth (SN12C renal)	growth (UO-31 renal)	growth (TK-10 renal)	growth (ACHN renal)	growth (CAKI-1 renal)	growth (A498 renal)	growth (CCRF-CEM leukemia)	growth (MOLT-4 leukemia)
O=C(NNC(=O)c1ccc(NC(=O)c2ccccn2)cc1)Nc1ccc([N+](=O)[O-])cc1	106%	102%	96.6%	75.8%	101%	95.5%	91.6%	104%	103%	103%
COc1c(B(O)O)cccc1-c1nc2c(F)cc3[nH]ncc3c2c2c1CCCC2	-6.26% (active)	7.37% (active)	15.8%	-1.82% (active)	16.2%	0.144% (active)	-28% (active)	-64.6% (active)	13.9%	7.73% (active)
CCOC(=O)c1cc2c(n1C)-c1nc(NC(C)=O)sc1CCC2	89.9%	60.7%	81.9%	43.2%	138%	86.7%	76.4%	53.2%	73.8%	81.6%
O=c1[nH]c(-c2ccccc2)nc2sc3cc(O)ccc3c12	103%	66.4%	89.1%	55.9%	99.9%	76.2%	68.9%	79.3%	73.1%	66.9%
CC(=O)O[C@@H]1C[C@]2(C(C)C)O[C@@]1(C)[C@@H]1CCC(C)=C1[C@@H]2OC(=O)/C=C/c1ccccc1	89.7%	83.5%	48.4%	60.5%	95.4%	34.6%	71.3%	-4.32% (active)	84.9%	83.8%
CCc1ccccc1-n1c(-c2ccc(OC)cc2)cc(-c2ccc(OC)cc2)c(C#N)c1=O	90.2%	94.1%	89.8%	88.3%	97.2%	61.6%	77.9%	69.5%	127%	133%
COc1ccc(-c2ccc(=O)oc2-c2cc(OC)c(OC)c(OC)c2)cc1O	39.6%	30.9%	25.7%	32.4%	68%	38.9%	-15.8% (active)	-39.7% (active)	7.05% (active)	2.3% (active)
CCN1C(=S)N(c2ccccc2)C2NC(=S)N(/N=C/C=C/c3ccccc3OC)C21 (stereo not given)	32.8%	48.2%	24.6%	44%	68.6%	33.3%	27.7%	1.17% (active)	9.27% (active)	9.49% (active)
COC1/C=C/OC2(C)Oc3c(C)c(O)c4c(O)c(c(/C=N/Nc5ccc([N+](=O)[O-])cc5[N+](=O)[O-])c(O)c4c3C2=O)NC(=O)C(C)=C/C=C/C(C)C(O)C(C)C(O)C(C)C(OC(C)=O)C1C (stereo not given)	30.5%	45.1%	-5.59% (active)	70.2%	25.7%	28.1%	74.2%	96%	6.19% (active)	0.359% (active)
COc1c(B(O)O)cccc1-c1cc(C)c2c(ccc3[nH]ncc32)n1	116%	65.8%	60.5%	21.6%	29.2%	55.7%	-17.9% (active)	8.91% (active)	63.3%	64.2%
O=C(Nc1ccc(Oc2cccc(Cl)c2)c(Cl)c1)c1cccnc1	44.1%	50.9%	43.4%	44.1%	59.8%	41.7%	30.6%	-3.1% (active)	17.5%	37.4%
O=S(=O)(NCCCNc1nccc(-c2c(-c3ccc(F)c(O)c3)nc3sccn23)n1)c1ccccc1	24.9%	106%	59%	31.1%	120%	52.3%	55.9%	104%	38.2%	50.9%
Cc1[nH]c(C(=O)Nc2ccccc2OC2CCNCC2)c(Cl)c1Cl	24.2%	43%	-53.2% (active)	-75.8% (active)	-3.07% (active)	-19.2% (active)	1.32% (active)	67.6%	1.15% (active)	4.46% (active)
C1CN(SSN2CCOCC2)CCO1	63.1% [100 µM]	13.1% [100 µM]	-74.7% [100 µM] (active)	-37.5% [100 µM] (active)	-72.8% [100 µM] (active)	-70.1% [100 µM] (active)	-48.4% [100 µM] (active)	75.8% [100 µM]	11.8% [100 µM]	50.4% [100 µM]
N#CC1=C(N)Oc2c(sc3c(Br)cccc23)C1c1ccc(Cl)cc1 (stereo not given)	-2.16% (active)	34.3%	30%	34.2%	37.8%	43.6%	39.3%	16.3%	13.7%	3.26% (active)
COc1ccc(/C=N/NC(=O)c2ccc(-n3cc(-c4ccccc4)nn3)cc2)cc1OC	108%	102%	103%	108%	113%	98%	81%	100%	99.2%	95.6%
CCCCCCCCCCCCCCCCOCCCOP(=O)(O)C1CCCN(O)C1=O (stereo not given)	36%	33.9%	16.3%	5.07% (active)	33.1%	10.5%	16.6%	1.39% (active)	5.85% (active)	7.18% (active)
NC(=O)c1cc(I)ccc1NC(=O)/C=C/c1ccccc1	-31.7% (active)	36.1%	31.5%	28.1%	60.8%	38.2%	25.6%	-14.9% (active)	11.9%	4.56% (active)
COc1ccc(NC(=O)c2sc3nc(C)c(C(=O)/C=C/c4ccccc4)cc3c2N)cc1	88.7%	87.1%	17.6%	17.7%	80.5%	50.3%	29%	21%	3.56% (active)	27.6%
CCCCCCCC[C@@H]1N[C@@H](C(=O)OC)Cc2c1[nH]c1ccccc21	109%	92%	97.4%	73.9%	101%	94.6%	78.8%	88.7%	92.3%	93%
CCOC(=O)[C@@H]1CSC(CC)=C(C(=O)O)N1	111%	105%	98.4%	85.1%	110%	97.6%	97.1%	108%	-12.6% (active)	-5.82% (active)
C=CCc1c(O)c(C(=O)/C=C/c2ccccc2)c(OC)c2ccoc12	11.5%	64.6%	57%	50.9%	38.8%	51.7%	13.1%	-10.9% (active)	21.3%	15.3%
O=C(Nc1cccc(Cl)c1)Nc1cccc(Cn2c(=O)[nH]c3ccc(Oc4ncccn4)cc3c2=O)c1	69.6%	72.4%	76%	61.8%	68.9%	72.2%	63.8%	48.7%	32.6%	6.46% (active)
NS(=O)(=O)c1ccccc1NC(=O)Nc1nc2ccccc2s1	102%	85.6%	98.3%	84.1%	153%	99.4%	89.7%	97.6%	99.2%	102%
O=S(=O)(Nc1ccc(Cl)c(C(F)(F)F)c1)c1ccc(-c2cnc(C3CC3)o2)cc1	5.31% (active)	31.5%	10.7%	35.5%	3.01% (active)	34.6%	35.6%	-8.08% (active)	9.87% (active)	5.21% (active)
[O-]/[N+](=C\c1ccc(-n2cc(Cc3ccccc3Cc3cn(-c4ccc(/C=[N+](/[O-])c5ccccc5)cc4)nn3)nn2)cc1)c1ccccc1	111%	96.8%	101%	93.3%	121%	103%	98.8%	83.3%	103%	89.5%
CCOC(=O)c1c(NC(=O)c2ccc(Cl)cc2)sc2c(CN(C)C)c(O)ccc12	101%	93.8%	83.6%	67.5%	108%	50.7%	67.2%	76.3%	62.6%	59.5%

Reference: PubChem BioAssay (NCI)
